High-throughput results (PubChem)
Artemis inh – Artemis (human) endonuclease inhibition. Q96SD1. recombinant Artemis, quenched FAM hairpin cleavage fluorescence. inhibition, % at 10 µM. 30,000 compounds, 0.78% hits. AID 686954;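 active = at 10 µM dose, at least 30% inhibition, measured as corrected fluorescence normalized to stimulator and neutral control wells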
Target sequence (Q96SD1 whole entry, looked up): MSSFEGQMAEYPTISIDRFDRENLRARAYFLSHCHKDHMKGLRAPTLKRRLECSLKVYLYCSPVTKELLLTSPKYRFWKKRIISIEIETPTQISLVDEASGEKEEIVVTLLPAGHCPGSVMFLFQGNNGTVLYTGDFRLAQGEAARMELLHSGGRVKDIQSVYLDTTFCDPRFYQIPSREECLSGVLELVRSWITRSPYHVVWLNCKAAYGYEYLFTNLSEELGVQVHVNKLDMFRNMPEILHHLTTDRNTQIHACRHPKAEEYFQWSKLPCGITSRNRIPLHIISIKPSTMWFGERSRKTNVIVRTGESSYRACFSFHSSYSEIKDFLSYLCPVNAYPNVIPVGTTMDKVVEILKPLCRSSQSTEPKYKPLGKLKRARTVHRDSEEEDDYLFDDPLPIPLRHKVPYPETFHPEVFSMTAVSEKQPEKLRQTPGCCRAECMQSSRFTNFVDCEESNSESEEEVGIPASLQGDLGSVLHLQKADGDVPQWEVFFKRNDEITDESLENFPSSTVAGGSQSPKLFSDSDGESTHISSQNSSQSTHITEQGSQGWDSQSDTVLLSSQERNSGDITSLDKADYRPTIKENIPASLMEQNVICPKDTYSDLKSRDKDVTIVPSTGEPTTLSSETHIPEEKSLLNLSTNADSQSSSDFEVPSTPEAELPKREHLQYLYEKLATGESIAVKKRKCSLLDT
Active calls of the source: *. The sample as a whole holds a higher share of hits than the screen did.

SMILES | Artemis inh
COc1ccc2c(c1)N(C(=O)CSc1n[nH]c(C)n1)C(C)(C)C=C2C | -2
O=C1C2CC=C(Cl)CC2C(=O)N1CN(Cc1ccco1)CN1C(=O)C2CC=C(Cl)CC2C1=O (stereo not drawn) | -3
CCCNC(=O)N1CCC(C(=O)c2cccc(F)c2)CC1 | -5
Cc1cc(N2C(=O)C(O)=C(C(=O)c3ccco3)C2c2ccc(O)cc2)no1 (stereo not drawn) | -2
COc1ccc(CC(=O)NC2=NCCS2)cc1 | 5
O=S1(=O)CC(O)C(N2CCCCC2)C1 (stereo not drawn) | -9
CCOC(=O)c1c(C)sc(Sc2ccc(Cl)cc2[N+](=O)[O-])c1OC | -1
Cc1ccc2c(c1)c1c3n2CCN(C(=O)CN2CCN(C)CC2)C3CCC1 (stereo not drawn) | 8
COC(=O)[C@@H]1[C@@H](C#N)C2(c3ccccc3-c3ccccc32)N(c2ccc(Cl)cc2)N1C#N | 40*
COc1ccc2[nH]c3c(NCCN(C(C)C)C(C)C)ncnc3c2c1 | -9
O=C1c2ccccc2C(=O)N1OCc1cccc(Cl)c1 | 55*
CCc1ccc2nc(N3C(=O)C(O)=C(C(=O)c4ccco4)C3c3cccs3)sc2c1 (stereo not drawn) | 43*
COC(=O)CCC(=O)Nc1ccc(Br)cc1 | 4
Cc1cc(NC(=O)CSc2nc3ccccc3c(=O)n2-c2ccccc2)no1 | -6
CCn1c(SCC(=O)c2ccc(OC)cc2)nnc1C(C)NC(=O)c1ccc(OC)cc1 (stereo not drawn) | -5
O=C(/C=C/c1ccccc1)c1cc(Br)ccc(=O)c1O | 36*
CC(C)(C)C(=O)Nc1ccc(N2CCCC2)cc1 | 10
CSc1ccc2[nH]c(=O)cc(C)c2c1 | -5
Cc1csc(NC(=O)CSc2nnc(-c3ccoc3C)n2Cc2ccco2)n1 | 0
CC(=O)N(C)c1ccc(OCC(O)Cn2c3ccc(Cl)cc3c3cc(Cl)ccc32)cc1 (stereo not drawn) | 0
O=C(NNC(=O)c1cc(O)c(O)c(O)c1)NC1CCCCC1 | 31*
O=C(c1ccccc1F)N(Cc1ccc2c(c1)OCO2)Cc1cc2cc3c(cc2n2nnnc12)OCO3 | 16
CCOC(=O)C(C)n1ncn2cccc2c1=O (stereo not drawn) | 33*
COC(=O)c1ccc(NC(=O)C2CCCN2S(=O)(=O)c2ccc(F)cc2)cc1 (stereo not drawn) | 8
O=C(NNC(=O)c1cc(-c2ccc(Cl)cc2Cl)nc2ccccc12)Nc1ccccc1 | 6
SMILES | Artemis inh
CC(=O)N(/N=C1\Sc2ccccc2C1=O)c1ccc(C)cc1C | 10
Cn1c(N2C(=O)CC(Cc3ccccc3)C2=O)nc2ccccc21 (stereo not drawn) | -5
CCC(=O)n1nc(NCc2ccccc2OC)nc1NCc1ccccc1OC | -5
NS(=O)(=O)c1ccc(CCNc2ncnc3c2c(-c2ccccc2)cn3-c2ccc(F)cc2)cc1 | 8
CC(=O)N(CCCCN1C(=O)c2ccccc2C1=O)c1ccc(C)cc1 | 5
Cn1c(-c2ccc(C=O)s2)nc2c3ccccc3c3ccccc3c21 | 46*
CC(=O)NCCOc1c(C)cc(S(N)(=O)=O)cc1C | -4
O=C1C(N2CCOCC2)=C(n2nnc3ccccc32)C(=O)c2ccccc21 | 36*
Clc1ccc(-c2cn3cccnc3n2)cc1 | -4
N#CC1=C2C=CC=CN2CC1=O | 4
O=c1c2ccccc2nc(SCc2cn3ccsc3n2)n1-c1ccc(F)cc1 | 13
O=[N+]([O-])c1ccc(/C=N/Nc2nc(-c3ccccc3)c3cc(Br)ccc3n2)o1 | 58*
CCOC(=O)c1c(C)[nH]c(C=Nc2ccc(OC)cc2)c1O | 10
Cc1[nH]n2c(=O)c3c(nc2c1-c1ccccc1)CCC3 | -1
COc1ccc(-n2c(SCC#N)nc3ccccc3c2=O)cc1 | 0
CC1CC(c2ccccc2)n2nc(NC(=O)CCc3ccccc3)nc2N1 (stereo not drawn) | 0
N#Cc1c(NC(=O)CSc2ncnc3sccc23)oc(-c2ccco2)c1-c1ccco1 | 31*
CC(=O)N1CCc2cc(S(=O)(=O)CCC(=O)Nc3c(C)n(C)n(-c4ccccc4)c3=O)ccc21 | 8
CC(C)c1ccc(NC2(C#N)C(=O)Nc3ccccc32)cc1 (stereo not drawn) | -4
CC1(C)CC(=O)c2c(n(-c3cccc4ccccc34)ccc2=O)C1 | 5
Cc1ccc(Nc2cc(C)nn2-c2nc(C)cc(=O)[nH]2)cc1 | 35*
O=P(O)(c1ccc(Cl)cc1)c1ccc(Cl)cc1 | 2
Cc1cc(NC(=O)c2sccc2C)n(-c2cccc(Cl)c2)n1 | 9
CCSc1c(-c2ccccc2)nc2c(C)cccc2c1C(=O)O | 7
COC(=O)CN1C2(C#N)CCCCC2CC2CCCCC21C#N (stereo not drawn) | -6
SMILES | Artemis inh
c1ccc2c(SCc3cn4cccnc4n3)ncnc2c1 | -5
CCCSc1nc2sc3c(c2c(=O)[nH]1)CCN(Cc1ccccc1)C3 | 21
Oc1ccccc1-c1nc(N2CCN(Cc3ccccc3)CC2)c2ccccc2n1 | 13
C/C(=N\O)c1ccccc1C(=O)O | 46*
Cc1ccc(S(=O)(=O)Nc2cc(C(=O)Nc3cc(C)cc(C)c3)ccc2Cl)cc1 | 19
CC1=NOC(=O)/C1=C\c1ccc(-c2cccc(Cl)c2)o1 | 28
N#Cc1c(-c2ccccc2)nc2n(-c3ccccc3)nc(C(=O)Nc3ccccc3)n2c1=O | 10
Cc1nn(-c2ccc(F)cc2)c2sc(C(=O)N3CCCCCC3)cc12 | 6
COC(=O)CSc1nc(C)c(Oc2ccccc2)c(=O)[nH]1 | -12
COc1ccc(CSc2nnc(Cc3sc(-c4ccccc4)nc3-c3ccccc3)o2)cc1 | 3
COc1cc(C(=O)Nc2ccc(S(=O)(=O)Nc3cc(C)on3)cc2)cc(OC)c1OC | -7
CC1Cc2ccccc2N1C(=O)CSc1nc2c(c(=O)n(C)c(=O)n2C)n1Cc1ccc(F)cc1 (stereo not drawn) | 12
O=C(c1cccc(Cl)c1)N1CCN(Cc2ccccc2F)CC1 | -4
CCOC(=O)N1CCN(c2cc(NCCC(=O)O)c3c4c(onc24)-c2ccccc2C3=O)CC1 | 33*
COCCCn1c(=N)c(C(=O)NC2CCCCC2)cc2c(=O)n3ccccc3nc21 | 2
Cc1noc(C)c1CSc1nc2ccccc2c(=O)n1-c1ccccc1 | 0
CCOC(=O)C(C)n1cnc2c(cnn2-c2ccc(Cl)cc2)c1=O (stereo not drawn) | -6
CCOC(=O)N1CCN(C(=O)c2ccc(N3C(=O)c4ccccc4C3=O)cc2)CC1 | -7
CCOc1ccccc1NC(=O)c1ccccc1-c1nc(-c2ccccc2OC)no1 | -7
Cc1cccc(N(CC(=O)NCc2ccc3c(c2)OCO3)C(=O)CCC(=O)Nc2ccccn2)c1 | 4
O=C(Cn1nnc2ccccc21)C1CC1 | 3
CC(=O)N(c1cccc(C)c1)C1SC(=O)N(c2ccccc2)C1=O (stereo not drawn) | 37*
N#Cc1ccsc1NC(=O)CSc1ncnc2ccccc12 | 3
O=[N+]([O-])CC(=Nc1ccc(Cl)cc1)N/N=C\c1oc(O)c2ccccc12 | 35*
Cc1nc(NC(=O)c2cc3c(C)nn(-c4ccccc4)c3s2)sc1C(=O)Nc1ccccc1 | 83*
SMILES | Artemis inh
Cc1sc(NC(=O)C2CCCCC2C(=O)O)c(C(N)=O)c1-c1ccc(C(C)C)cc1 (stereo not drawn) | 27
O=C(Oc1ccc([N+](=O)[O-])cc1)c1cc(-c2ccccc2)nc2ccccc12 | -1
c1ccc(Oc2cccc(NC3=NCCC3)c2)cc1 | -5
Cc1csc(=N)n1CC(=O)N1CCc2ccccc21 | 8
O=C(NCCC1=CCCCC1)C1COc2ccccc2O1 (stereo not drawn) | 7
O=C(O)CC(C(=O)O)c1cn(Cc2ccccc2)c2ccccc12 (stereo not drawn) | 2
c1ccc(N2CCN(c3nc(-c4ccccn4)nc4ccccc34)CC2)cc1 | 93*
O=C1CCCc2oc3ccc(O)cc3c21 | 2
